# Values joined by “and” are separate entries in the source; they are usually repeats but may differ in a detail not shown here. Equal entries are not always repeated. Inconclusive results are not listed. A call without a number means that no potency is given here. More than one record can exist for a structure, and the calls need not agree. Active and inactive are the calls of the source. Unless noted, the call rests on the fitted dose curve; in most records, active means well fitted curve in the direction sought with a large enough effect in the repeat runs; inconclusive means weak or mixed curves; inactive means no such curve, though single readings can be large; an effect the other way counts as inactive or inconclusive.
# Experiments:
# [1] = qHTS assay to identify small molecule agonists of the hypoxia (HIF-1) signaling pathway - cell viability counter screen (AID 1224844; calls by dose curve; further: nearly all actives have a fitted effect of over 50% in size)
# How it was run: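 Same wells as the HIF-1 reporter screen; ME-180 cells carrying HRE-bla, 17 hr treatment at 37C; CellTiter-Glo luminescence read after 30 min at room temperature.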
# [2] = qHTS assay to identify small molecule agonists of H2AX (AID 1224845; active means well fitted activation curve with a large enough effect in the signal ratio in the repeat runs, not every such curve was filed as active; the % refers to the signal ratio)
# How it was run: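 Wild-type CHO-K1 cells, plated overnight, exposed 3hr at 37C to 15 concentrations (0.76% DMSO final). Lysed, then HTRF anti-pH2AX (S139) cryptate and anti-H2AX-d2 antibodies, 24 hr room temperature; 665/620 nm emission read.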
# [3] = qHTS assay to identify small molecule agonists of the hypoxia (HIF-1) signaling pathway (AID 1224846; active means well fitted activation curve with a large enough effect in the signal ratio in the repeat runs, not every such curve was filed as active; the % refers to the signal ratio)
# How it was run: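 In ME-180 cells bearing an HRE-bla construct, 17 h treatment with DMSO-dissolved compounds at 37C was followed by CCF4-AM loading to quantify reporter induction.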
# [4] = qHTS assay to identify small molecule agonists of H2AX - cell viability counter screen (AID 1224847; calls by dose curve; further: top concentration of the series differs between compounds; nearly all actives have a fitted effect of over 30% in size)
# How it was run: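 After overnight plating of 1000 CHO-K1 cells per well, a 15-concentration compound series was applied for 3 hr at 37C. Luminescence from CellTiter-Glo, read following 30 min at room temperature, reflected cell viability.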
# [5] = qHTS RealTime-Glo MT Cell Viability Assay in HepG2 cells - 24 hour (AID 1224867); further: nearly all actives have a fitted effect of over 50% in size
# How it was run: (§1)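 Viability was tracked continuously by NanoLuc luminescence from prosubstrate reduced by living HepG2 cells, at successive time points over 40 h of compound exposure. Cells with reagent were preincubated 5 h at 37 °C before compound addition.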
# [6] = qHTS RealTime-Glo MT Cell Viability Assay in HEK293 cells - 32 hour (AID 1224868); further: nearly all actives have a fitted effect of over 50% in size; further: potency means the concentration at half of the fitted maximal effect
# How it was run: (§2)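 Viability tracked continuously by luminescence as live cells reduce a prosubstrate for NanoLuc; HEK293 cells preincubated 5 h, compound-treated at 37 C, and read at 0, 8, 16, 24, 32 and 40 h.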
# [7] = A CellTox Green Cytotoxicity Assay to monitor cytotoxicity in HEK293 cells - 0 hour (AID 1224869); further: nearly all actives have a fitted effect of over 50% in size
# How it was run: (§3)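 Homogeneous no-lysis format: HEK293 cell suspension mixed with CellTox Green reagent, seeded, incubated 5 h at 37 C/5% CO2, then dosed by pintool with compound in DMSO.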
# [8] = qHTS RealTime-Glo MT Cell Viability Assay in HepG2 cells - 40 hour (AID 1224870); further: nearly all actives have a fitted effect of over 50% in size
# How it was run: (§4)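 HepG2 cells (600/well) mixed with RealTime-Glo MT reagent, settled 5 h at 37 C/5% CO2 before compound addition. Nonlytic NanoLuc luminescence from viable-cell prosubstrate reduction read repeatedly during 40 h treatment at 37 C.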
# [9] = A CellTox Green Cytotoxicity Assay to monitor cytotoxicity in HEK293 cells - 40 hour (AID 1224871); further: nearly all actives have a fitted effect of over 45% in size
# How it was run: as §3
# [10] = qHTS RealTime-Glo MT Cell Viability Assay in HEK293 cells - 16 hour (AID 1224872); further: nearly all actives have a fitted effect of over 50% in size; further: potency means the concentration at half of the fitted maximal effect
# How it was run: as §2
# [11] = qHTS RealTime-Glo MT Cell Viability Assay in HepG2 cells - 8 hour (AID 1224873); further: nearly all actives have a fitted effect of over 55% in size
# How it was run: as §4
# [12] = qHTS RealTime-Glo MT Cell Viability Assay in HEK293 cells - 40 hour (AID 1224874); conditions: RealTime-Glo luminescence; max response: stronger effect = lower value; further: nearly all actives have a fitted effect of over 50% in size; further: potency means the concentration at half of the fitted maximal effect
# How it was run: (§5)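 Measured as luminescence from the same continuously cultured HEK293 wells at successive time points (0, 8, 16, 24, 32, 40 h) after compound addition. Reagent present from seeding; dosing at 5 h; incubation 37 C.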
# [13] = A CellTox Green Cytotoxicity Assay to monitor cytotoxicity in HEK293 cells - 24 hour (AID 1224875); further: nearly all actives have a fitted effect of over 45% in size
# How it was run: as §3
# [14] = A CellTox Green Cytotoxicity Assay to monitor cytotoxicity in HepG2 cells - 16 hour (AID 1224876); further: nearly all actives have a fitted effect of over 45% in size
# How it was run: (§6)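 Fluorescent DNA-binding dye, 600 HepG2 cells/well, 5 h preincubation then compound in DMSO; same plates read at 0–40 h, 37 C.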
# [15] = qHTS RealTime-Glo MT Cell Viability Assay in HepG2 cells - 32 hour (AID 1224877); further: nearly all actives have a fitted effect of over 55% in size
# How it was run: as §1
# [16] = A CellTox Green Cytotoxicity Assay to monitor cytotoxicity in HepG2 cells - 40 hour (AID 1224879); further: nearly all actives have a fitted effect of over 40% in size
# How it was run: as §6
# [17] = qHTS RealTime-Glo MT Cell Viability Assay in HEK293 cells - 0 hour (AID 1224880); further: top concentration of the series differs between compounds; nearly all actives have a fitted effect of over 45% in size
# How it was run: as §5
# [18] = qHTS assay to identify small molecule antagonists of the estrogen related receptor (ERR) signaling pathway from Tox21 library (AID 1224848); further: nearly all actives have a fitted effect of over 50% in size
# How it was run: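 Quantitative high-throughput format: ERR reporter cells (2,000/well) pre-incubated 6 h, treated 18 h at 37 C with compounds in DMSO alongside positive and negative controls, then read by ONE-Glo luminescence.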
# [19] = qHTS assay to identify small molecule agonists of the estrogen related receptor (ERR) signaling pathway from Tox21 library (AID 1224849; calls by dose curve; further: nearly all actives have a fitted effect of over 15% in size); conditions: ERR reporter cell line, ONE-Glo luciferase, 18 h
# How it was run: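 Reporter cells (ERR, NTP source) treated with Tox21 10K compounds 18 h, 37 C. Readout: ONE-Glo luminescence, 30 min RT.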
# [20] = A CellTox Green Cytotoxicity Assay to monitor cytotoxicity in HepG2 cells - 24 hour (AID 1224878); further: nearly all actives have a fitted effect of over 45% in size
# How it was run: as §6
smiles,measurement,setting,value
COc1ccc(C(=O)c2ccccc2)c(O)c1,Potency,[1],inactive
same,Potency,[2],inactive
same,outcome,[3],inactive
same,Potency,[4],inactive
same,outcome,[5],inactive
same,Potency,[6],inactive and 9.77 µM (active)
same,Potency,[7],inactive
same,outcome,[8],inactive
same,Potency,[9],inactive
same,Potency,[10],inactive and 21.9 µM (active)
same,outcome,[11],inactive
same,Potency,[12],7.76 µM (active)
same,max response,[12],-12.2% (inactive) and 5.78% (inactive)
same,Potency,[13],inactive
same,Potency,[14],inactive
same,outcome,[15],inactive
same,Potency,[16],inactive
same,Potency,[17],inactive
C=CCOC(=O)CC(C)C,Potency,[1],inactive
same,Potency,[2],inactive
same,outcome,[3],inactive
same,Potency,[4],inactive
same,Potency,[18],inactive
same,"activity change, positive = activation",[19]; at 92.4 µM (top of the series),8.22% (inactive) and 2.25% (inactive)
same,outcome,[5],inactive
same,Potency,[6],inactive
same,Potency,[7],inactive
same,outcome,[8],inactive
same,Potency,[9],inactive
same,Potency,[10],inactive
same,outcome,[11],inactive
same,max response,[12],4.01% (inactive) and 4.38% (inactive)
same,Potency,[13],inactive
same,Potency,[14],inactive
same,outcome,[15],inactive
same,Potency,[20],inactive
same,Potency,[16],inactive
same,Potency,[17],inactive
OC[C@@H](O)[C@@H](O)[C@H](O)[C@H](O)CO,Potency,[1],inactive
same,Potency,[2],inactive
same,outcome,[3],inactive
same,Potency,[4],inactive
same,Potency,[18],inactive
same,"activity change, positive = activation",[19]; at 42.5 µM (top of the series),2.34% (inactive)
same,"activity change, positive = activation",[19]; at 92.4 µM (top of the series),1.3% (inactive) and 3.91% (inactive)
same,outcome,[5],inactive
same,Potency,[6],inactive
same,Potency,[7],inactive
same,outcome,[8],inactive
same,Potency,[9],inactive
same,Potency,[10],inactive
same,outcome,[11],inactive
same,max response,[12],5.62% (inactive) and 0.187% (inactive) and 10.1% (inactive)
same,Potency,[13],inactive
same,Potency,[14],inactive
same,outcome,[15],inactive
same,Potency,[16],inactive
same,Potency,[17],inactive
CC(=O)/C=C/C1=C(C)CCCC1(C)C,Potency,[1],inactive
same,Potency,[2],inactive
same,outcome,[3],inactive
same,Potency,[4],inactive
same,outcome,[5],inactive
same,Potency,[6],inactive
same,Potency,[7],inactive
same,outcome,[8],inactive
same,Potency,[9],inactive
same,Potency,[10],inactive
same,outcome,[11],inactive
same,max response,[12],-10% (inactive) and 2.42% (inactive) and 0.0931% (inactive)
same,Potency,[13],inactive
same,Potency,[14],inactive
same,outcome,[15],inactive
same,Potency,[16],inactive
same,Potency,[17],inactive
COc1ccccc1O,Potency,[1],inactive
same,Potency,[2],inactive
same,outcome,[3],inactive
same,Potency,[4],inactive
same,outcome,[5],inactive
same,Potency,[6],inactive
same,Potency,[7],inactive
same,outcome,[8],inactive
same,Potency,[9],inactive
same,Potency,[10],inactive
same,outcome,[11],inactive
same,max response,[12],18.7% (inactive) and 1.57% (inactive) and 2.8% (inactive)
same,Potency,[13],inactive
same,Potency,[14],inactive
same,outcome,[15],inactive
same,Potency,[20],inactive
same,Potency,[16],inactive
same,Potency,[17],inactive
Nc1cccc(N)c1,Potency,[1],inactive
same,Potency,[2],inactive
same,outcome,[3],inactive
same,Potency,[4],inactive
same,outcome,[5],inactive
same,Potency,[6],inactive
same,Potency,[7],inactive
same,outcome,[8],inactive
same,Potency,[9],inactive
same,Potency,[10],inactive
same,outcome,[11],inactive
same,max response,[12],6.95% (inactive) and 5.34% (inactive) and 0.651% (inactive)
same,Potency,[13],inactive
same,Potency,[14],inactive
same,outcome,[15],inactive
same,Potency,[16],inactive
same,Potency,[17],inactive

# — PubChem BioAssay (Tox21)
